How the values were obtained:
[1] = target: T1, Aspartate--tRNA(Asp/Asn) ligase (Mycobacterium tuberculosis (strain ATCC 25618 / H37Rv)) (UniProt P9WFW3); assay: Assay for Asp RNA synthetase-1 from Mycobacterium tuberculosis; assay type: functional; set-up: scale not given: direction of the effect not stated beside the values; settings: 30 µM; note: in the data most compounds retested in dose-response had high values
T1 sequence (whole entry): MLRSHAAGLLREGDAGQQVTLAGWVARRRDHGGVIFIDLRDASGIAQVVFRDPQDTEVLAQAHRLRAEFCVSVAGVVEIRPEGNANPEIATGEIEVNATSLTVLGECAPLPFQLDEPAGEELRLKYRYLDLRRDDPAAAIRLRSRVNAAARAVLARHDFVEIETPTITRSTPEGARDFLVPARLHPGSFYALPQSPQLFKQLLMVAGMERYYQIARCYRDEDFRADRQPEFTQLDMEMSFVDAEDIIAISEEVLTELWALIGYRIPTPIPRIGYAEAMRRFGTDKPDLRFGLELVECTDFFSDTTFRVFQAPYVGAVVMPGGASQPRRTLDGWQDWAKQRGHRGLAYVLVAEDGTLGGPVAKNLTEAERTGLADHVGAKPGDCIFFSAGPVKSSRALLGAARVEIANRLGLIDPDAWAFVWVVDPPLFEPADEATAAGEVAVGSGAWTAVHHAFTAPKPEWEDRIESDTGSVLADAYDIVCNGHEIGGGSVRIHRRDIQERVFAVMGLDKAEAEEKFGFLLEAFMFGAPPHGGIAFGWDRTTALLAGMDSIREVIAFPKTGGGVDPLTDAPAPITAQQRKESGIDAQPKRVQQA

[2] = target: Shiga toxin 2 (Escherichia coli O157:H7) (UniProt P09385+P09386); assay: E. coli 0.157:H7 Shiga Toxin SOP - stx2 screening assay; assay type: functional; set-up: scale not given: direction of the effect not stated beside the values; settings: 30 µM

CCN1CCN(C(=O)c2nc(C)n(-c3ccccc3Cl)n2)CC1 showed a Percent Effect [1] of -3.15% and a Percent Effect [2] of 0.607%.
Work on Cn1cnnc1C1CCCN(C(=O)NCCc2ccccc2F)C1 (centres undefined) yielded a Percent Effect [1] of -6.03% and a Percent Effect [2] of 15.6%.
For Fc1ccc(CN2CCC(c3nccnc3-n3ccnc3)CC2)cc1, the Percent Effect [1] was -5.52% and the Percent Effect [2] was -0.684%.
Compound O=C(COc1cccc(Br)c1)N1CCOCC1c1ncon1 (centres undefined) has a Percent Effect [1] of -0.929% and a Percent Effect [2] of 9.16%.
Compound c1ccc(OCc2ccncc2)c(CNC2CCc3ncnn3C2)c1 (centres undefined) has a Percent Effect [1] of -3.54% and a Percent Effect [2] of -62.8%.
Fc1cccc(CN2CCC(c3n[nH]c4ncccc34)CC2)c1F showed a Percent Effect [1] of -3.17% and a Percent Effect [2] of -6.18%.
With O=C(CCn1cnnc1)N1CCCC(c2ncc[nH]2)C1 (centres undefined) the Percent Effect [1] was 5.32% and the Percent Effect [2] was -29.4%.
O=C(NC1CCC1)[C@@H]1C[C@@H]2CCN(Cc3cccs3)C[C@@H]2O1 showed a Percent Effect [1] of -2.46% and a Percent Effect [2] of -16.7%.
CNC(=O)[C@@]12CCC3(CCN(S(C)(=O)=O)CC3)[C@@H]1CN(S(C)(=O)=O)C2 showed a Percent Effect [1] of 0.0987% and a Percent Effect [2] of -5.23%.
Cc1nn(C)c(C)c1C1CCCN1Cc1cccc(C(N)=O)c1 (centres undefined) was tested, and the Percent Effect [1] was -1.14% and the Percent Effect [2] was -1.22%.
c1ncn(CC2CCCN(Cc3nc(C4CC4)no3)C2)n1 (centres undefined) gave a Percent Effect [1] of -2.51% and a Percent Effect [2] of -1.62%.
CCn1cc(NC(=O)NCC(O)COc2cccc(F)c2)cn1 (centres undefined) showed a Percent Effect [1] of 1.57% and a Percent Effect [2] of 20.1%.
In the case of CC(C)CCn1[nH]c(CNc2ccccc2)nc1=O, the Percent Effect [1] is reported as 5.27% and the Percent Effect [2] is reported as -8.36%.
CN(Cc1ccccn1)C1COC2(CCN(Cc3nccs3)CC2)C1 (centres undefined) was tested, and the Percent Effect [1] was -4.31% and the Percent Effect [2] was -5.28%.
CC(CNC(=O)c1ccccc1Oc1cccnc1)N(C)C (centres undefined) was tested, and the Percent Effect [1] was -2.89% and the Percent Effect [2] was -5.12%.
Work on Cn1cccc1C(=O)N1CCCN(CCCc2ccccc2)CC1 yielded a Percent Effect [1] of 0.0912% and a Percent Effect [2] of -20.8%.
Work on Cc1cnn(CC2CCCN2C(=O)c2ccc(C(N)=O)cn2)c1 (centres undefined) yielded a Percent Effect [1] of -2.92% and a Percent Effect [2] of 11.5%.
